The source of these data is the supplement of paper PMC6555819.

Assay in all cases: PBM binding z-score (relative to random genomic background probes); higher = stronger binding; sequences stand for … in GC…GCGATTGACAGCGTAGAATGAAGG
Experiment [1] has as its system PPARg:RXRa DBDmut IVT, anti-RXR (DBD mutation: RXRa K156A/R161A, NR concentration 270 nM, RXRa partner concentration 90 nM). The procedure, abridged:
(§1)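 Binding buffer was PBS pH 7.4 with 2% milk, 0.02% Triton X-100, 1 mM DTT, 0.2 mg/mL BSA and 0.4 mg/ml salmon testes DNA. In it, ligand-free nuclear receptor dimers were incubated 1 h on custom Agilent 4×180K protein-binding microarrays carrying double-stranded probes. Antibodies against each partner (one per run) detected binding, and z-scores were calculated against random background probes after regression normalization of scanned fluorescence.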

Experiment [2] relates to PPARg:RXRa IVT, anti-PPARg (NR concentration 270 nM, RXRa partner concentration 90 nM). The method, boiled down:
as §1

In experiment [3] the test system is PPARg DBDmut:RXRa IVT, anti-PPARg (DBD mutation: PPARg1 K132A/R137A, NR concentration 270 nM, RXRa partner concentration 90 nM). The procedure, abridged: as §1
In experiment [4] the test system is PPARg DBDmut IVT, anti-PPARg (DBD mutation: PPARg1 K132A/R137A, NR concentration 270 nM). The method, boiled down:
as §1

For experiment [5], the system named is PPARg homodimer (NR concentration 180 nM). The method, boiled down:
as §1

Experiment [6] deals with PXR:RXRa (NR concentration 270 nM, RXRa partner concentration 90 nM). The procedure, abridged:
as §1

Experiment [7] has as its system PXR homodimer (NR concentration 270 nM). The method, boiled down:
as §1

Experiment [8] has as its system RARa:RXR (NR concentration 270 nM, RXRa partner concentration 90 nM). The procedure, abridged: as §1
Experiment [9] deals with RARa homodimer (NR concentration 270 nM). The procedure, abridged: as §1
For experiment [10], the system named is RARb:RXRa (NR concentration 270 nM, RXRa partner concentration 90 nM). The procedure, abridged:
as §1

Experiment [11] deals with RARb homodimer (NR concentration 270 nM). The method, boiled down: as §1
Experiment [12] relates to RARg:RXRa (NR concentration 270 nM, RXRa partner concentration 90 nM). The procedure, abridged:
as §1

The subject of experiment [13] is RARg homodimer (NR concentration 270 nM). The method, boiled down:
as §1

For experiment [14], the system named is RXRa DBDmut IVT, anti-RXR (DBD mutation: RXRa K156A/R161A, NR concentration 90 nM). The procedure, abridged:
as §1

The test system of experiment [15] is RXRa homodimer (NR concentration 180 nM). The procedure, abridged: as §1
Experiment [16] concerns THRa:RXRa (NR concentration 90 nM, RXRa partner concentration 90 nM). The procedure, abridged: as §1
Experiment [17] deals with THRa homodimer (NR concentration 90 nM). The procedure, abridged: as §1
The test system of experiment [18] is VDR homodimer (NR concentration 270 nM). The method, boiled down: as §1

As for TCTTGTAGATCAGCATGTTAAGAAAGCTGGCCAA, the PBM binding z-score in experiment [1] was 1.61; in experiment [2], -0.0359; in experiment [3], -0.2; in [4] it was 0.837; in experiment [5] it was -0.198; in experiment [6], 0.127. The PBM binding z-score in experiment [7] was -0.264; in [8], 0.0601; in [9] it was -0.0517; in experiment [10], -0.19; in [11] it was -0.787; in experiment [12], -0.255. Moreover, the PBM binding z-score is -0.411 in [13]; 0.518 in [14]; -0.151 in [15]; -0.548 in experiment [16]; -0.975 in experiment [17]; -0.468 in experiment [18].
On to ACAGACAGGAGATGAAGGTAACTCAGGCTATCAT, for which the PBM binding z-score in [1] was -0.00945; in experiment [2], -0.0699; in experiment [3], 1.32; in [4], 0.405; in [5] it was 0.572; in experiment [6], 0.128. The PBM binding z-score in [7] was found to be 0.841; in experiment [8], 0.204; in [9], 0.797; in experiment [10] it was 0.539; in experiment [11], 0.465; in [12], 0.0751. In addition, the PBM binding z-score in experiment [13] is 0.419; in [14], -0.203; in experiment [15] it was -0.000835; in experiment [16], 1.03; in [17], 0.773; in experiment [18] it was 0.239.
Regarding CATACAGGGTCACCTAGGCCAGAGTAGGGACGGC, the PBM binding z-score stood at 1.55 in experiment [1]; 4.32 in experiment [2]; 1.86 in experiment [3]; 1.64 in experiment [4]; 1.65 in experiment [5]; 3.56 in experiment [6]. The PBM binding z-score in experiment [7] worked out at 0.395; in experiment [8], 4.49; in [9], 0.259; in experiment [10] it was 4.41; in [11] it was 3.71; in experiment [12], 5.53. For the same sequence, the PBM binding z-score in [13] was 5.52; in [14] it was 2.15; in experiment [15], 6.27; in experiment [16], 3.65; in experiment [17] it was 1.57; in experiment [18] it was 2.32.
Regarding GCGACTGGGGCAAAGCAGGTTACCGTAAGGTTGG, the PBM binding z-score in [1] is 4.2; in experiment [2] it was 3.74; in [3], -0.21; in [4] it was -0.572; in experiment [5], 0.239; in experiment [6] it was 0.503. Besides, the PBM binding z-score in experiment [7] was -0.648; in experiment [8], 1.73; in [9], -1.1; in experiment [10], 0.922; in [11], 1.14; in [12], 0.477. The PBM binding z-score in experiment [13] is 0.183; in experiment [14], -0.47; in [15] it was 0.234; in experiment [16], 3.15; in [17] it was -0.142; in [18], -0.434.
For CCTAGCAGGCCAATCTGGGTCACTCTAGGCTTGA, the PBM binding z-score was 3.94 in experiment [1]; 4.77 in experiment [2]; -0.959 in experiment [3]; -1.14 in [4]; 0.236 in experiment [5]; 0.544 in experiment [6]. The PBM binding z-score in experiment [7] was -0.524; in experiment [8], 1.17; in experiment [9], -1.01; in [10] it was 1.28; in experiment [11], 2.09; in [12], 0.781. The PBM binding z-score was 1.14 in experiment [13]; 0.254 in [14]; 0.361 in experiment [15]; 3.2 in experiment [16]; 0.202 in [17]; -0.375 in experiment [18].
For the sequence CGTCCCAGGTCAATGCTAGGTCAGTGAAAGCATT, the PBM binding z-score in experiment [1] is 2.01; in experiment [2], 2.96; in experiment [3], -0.129; in experiment [4], -0.875; in experiment [5] it was 3.66; in [6], 3.21. The PBM binding z-score was 0.306 in [7]; 4.72 in experiment [8]; -0.102 in experiment [9]; 4.37 in [10]; 4.23 in [11]; 6.41 in experiment [12]. The PBM binding z-score amounted to 5.01 in experiment [13]; 1.99 in [14]; 3.1 in experiment [15]; 4.25 in experiment [16]; 2.99 in experiment [17]; 1.74 in [18].
As to ATACCAAGGTGATCGTGAGGTCGTTCATACTAAC, the PBM binding z-score stood at 0.587 in experiment [1]; 1.54 in experiment [2]; 0.827 in experiment [3]; 0.877 in [4]; 1.15 in experiment [5]; 3.23 in [6]. Also, the PBM binding z-score in [7] amounted to 2.03; in experiment [8], 2.01; in experiment [9], 0.612; in experiment [10] it was 1.5; in experiment [11], 1.73; in experiment [12] it was 2.21. Further, the PBM binding z-score stood at 0.992 in [13]; 0.992 in experiment [14]; 1.58 in [15]; 3.38 in experiment [16]; 2.71 in [17]; 3.68 in [18].
As to CTTACTGGGCCATTCAGAGGTCATTGATCATATG, the PBM binding z-score stood at 6.81 in experiment [1]; 6.21 in experiment [2]; 0.768 in experiment [3]; 1.22 in experiment [4]; 2.09 in [5]; 4.88 in experiment [6]. Moreover, the PBM binding z-score in experiment [7] is 2.99; in experiment [8] it was 4.16; in [9], 0.436; in [10], 3.23; in experiment [11], 4.12; in [12], 4.5. The PBM binding z-score was 3.62 in [13]; 1.88 in experiment [14]; 4.04 in experiment [15]; 3.24 in experiment [16]; 1.61 in experiment [17]; 3.73 in experiment [18].
